# Measured values published in PubChem BioAssay AID504521 (NMMLSC, 2011).
# The list shows a part of the results. A number with no mark means an inactive call.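 Rule for the calls: active = compounds whose bead fluorescence drops by more than 37 kMESF across the dose range, marking them as dye quenchers; inactive = the rest.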
# Assay: aptamer fluorescence quenchers, flow cytometry – biochemical, cherry pick 1, bead-based flow cytometry, artefact control for GRK2 RNA aptamer inhibitor project, dose response (AID 504521)
# Details: Fluorescent RNA aptamer beads, quenching, hits give high values
smiles,measurement,value
COc1ccc(N2C(=O)/C(=C/c3ccco3)C(=O)NC2=S)cc1,fluorescence change (kMESF span),12 kMESF
